Here are results for 57 compounds from ChEMBL document CHEMBL4513216, “Probing the Open Global Health Chemical Diversity Library for Multistage-Active Starting Points for Next-Generation Antimalarials” (ACS Infect Dis, 2020).

Screen size: about 69,000 compounds; about 8,600 (12%) showed an effect of 50% or more. The entries come from a sample that favours strong results as a whole.

The experiment relates to Plasmodium berghei. The experiment can be described thus: Screen against P. berghei liver stage (PbLuc), transformed with Luciferase, at 10uM. The following applies: tested at 10 uM. Type of experiment: functional, HepG2.
Regarding `COCCN1CCO[C@@H]2CN(Cc3ccc(C)s3)C[C@@H]2C1`, the INHIBITION is 24.6%.

As to `COCCC(=O)N1CCC2(COCc3c(C)nc(NCC4CC4)nc32)C1` (configuration not stated), the INHIBITION came out at 33%. `Cc1cccc(N2CCc3ncc(CNS(C)(=O)=O)n3CC2)n1`: the INHIBITION was 22.4%. Take `Cc1nn(C)cc1-c1cc(C(F)(F)F)nc(NC2CCCCC2)n1`: the INHIBITION was 58.9%. As for `CC(C)C[C@H](NC(=O)Nc1ccc(F)c(Cl)c1)C(=O)O`, the INHIBITION turned out to be 47.1%.

`Cc1cnn(-c2ccc(C(=O)N3CCN(C)CC3C)cc2)c1` (configuration not stated): the INHIBITION is on record as -15.3%. The figure for `c1ccc(-c2nnc(CN3CCOC(Cn4cccn4)C3)o2)cc1` (configuration not stated) is 0.914%; for `COc1ccc(CN(C)C(=O)NC(C)c2nncn2C)cc1F` (configuration not stated) it is -24.7%. For `CCc1n[nH]c(C2CN(Cc3nnc(C4CCC4)o3)CCO2)n1` (configuration not stated), the INHIBITION is 9.14%. Consider `O=C(Cc1cccnc1)NCCSc1ccccc1F`, for which the INHIBITION is reported as -11.6%.

Take `COC(=O)c1ccc(S(=O)(=O)NC2CNC(=O)C2)cc1` (configuration not stated): the INHIBITION worked out at 60.6%. Regarding `CC(C)N(CCNCc1ccc(C#N)cc1)C1CC1`, the INHIBITION is recorded as -8.45%. To `Cc1noc(-c2ccc(Oc3cccc(CN4CCCC4)c3F)nc2)n1` belongs 35%; to `Cc1cc(C)n(CC2CCCN2C(=O)CCc2nccs2)n1` (configuration not stated), 31.1%; to `CCCn1nc(C)c(CN(CCN(C)C)Cc2ccccn2)c1C`, 13.7%. As for `CCOCC1CN(C(=O)c2ccnnc2)Cc2cnn(C)c21` (configuration not stated), the INHIBITION is recorded as -2.35%. On to `CCN(C)c1ncnc2c1CCN(CC1CCOC1)CC2` (configuration not stated), for which the INHIBITION is on record as 55.5%. `Cc1noc(C)c1C(=O)N1CCC2(CCc3ccccc3C(=O)N2)C1` (configuration not stated): the INHIBITION stood at 9.925%. On to `CN1[C@H](CN2CCCC2)C[C@@H]2CN(C(=O)c3cccn3C)CC[C@@H]21`, for which the INHIBITION is on record as 14.1%. As for `O=C(NCc1ccc(F)cc1)N1CCN(CC(O)C2CC2)CC1` (configuration not stated), the INHIBITION is reported as 30.8%.

On to `CC(=O)NCC1CCC2(CCN(c3ncc(C(C)=O)c(C)n3)CC2)O1` (configuration not stated), for which the INHIBITION amounted to 56.7%. The figure for `O=C(NCCCN1CCOCC1)Nc1cnc2cc(Cl)ccc2c1O` is 35.8%; for `CN(C)[C@H]1C[C@@H](Cc2cc(CO)on2)C1(C)C` it is -17.1%. With `O=C1CC(c2ccc(Cl)c(Cl)c2)c2c(n3ccsc3nc2=O)N1` (configuration not stated), the INHIBITION was 36.2%. The figure for `CCN1CCN(C(C)CNC(=O)Nc2cnn(CC)c2)CC1` (configuration not stated) is 44.1%; for `CC(O)(CNC(=O)NCCc1ccc2c(c1)CCO2)c1ccsc1` (configuration not stated) it is 30.8%; for `Cc1ncc(CN2CCC(c3ccnn3C)CC2)n1-c1ccccc1` it is 77.2%. The figure for `O=C(c1ccc[nH]1)N1CC[C@@H](OCC2CC2)[C@@H]1Cc1cccnc1` is -68.6%; for `CCCN(CCc1ccccn1)C(=O)Cn1cc(C)cn1` it is 78.8%. The figure for `O=C(Cc1cccs1)N1C[C@@H]2COC[C@]2(COCc2cccnc2)C1` is 43.9%; for `c1cc2c(cc1CN1CCN(Cc3noc(C4CC4)n3)CC1)OCO2` it is -28%; for `CCN1CCC2(CC1)CC(Nc1ncccn1)CO2` (configuration not stated) it is 45.7%. Turning to `Cc1cnn(CC2CN(Cc3cccc(C(N)=O)c3)CCO2)c1` (configuration not stated), the INHIBITION worked out at 16.9%.

With `Cc1cccc(C(=O)N2CCCN(CCCSCC#N)CC2)c1`, the INHIBITION is reported as 59.2%. `Cc1cc(C(=O)N2CC[C@@H]3CN(S(C)(=O)=O)CCO[C@@H]3C2)c(C)o1`: the INHIBITION is recorded as 37%.

Turning to `Cc1cccc(OC2CCN(c3ccc(C#N)cn3)CC2)n1`, the INHIBITION was 51.1%. `CCN(c1ccsc1C(=O)N1CCC(C)CC1)S(=O)(=O)c1ccccc1`: the INHIBITION is listed as -8%. Take `Cc1nc(C)n(CC2CCCN2CCOc2ccccc2F)n1` (configuration not stated): the INHIBITION is -83.4%. Take `Cc1nc(CNC(=O)NCC(O)c2ccc(F)cc2)cs1` (configuration not stated): the INHIBITION was 33.8%. For `CC(C)OCc1ncn2c1CN(Cc1cccs1)CCC2`, the INHIBITION turned out to be 15.9%. For the compound `N#Cc1cccc(CN2CCn3cc(Cn4cccn4)nc3C2)c1`, the INHIBITION is given as 58.8%. For `COc1cccc(CC2(CO)CCCN(c3nccs3)C2)c1` (configuration not stated), the INHIBITION came out at 3.46%. As to `Cc1nc(CN2Cc3nccn3CC(CN3CCCC3)C2)cs1` (configuration not stated), the INHIBITION came to -29.3%.

`Cc1cc(O)n2nc(C3CCN(C(=O)c4ccccn4)CC3)cc2n1`: the INHIBITION came out at 7.55%. `COc1c(C2CCCN2C(=O)c2sc(C)nc2C)c(C)nn1C` (configuration not stated): the INHIBITION is reported as 8.64%. To `CCc1nnc(Nc2cccc(C3CCN(CC4CC4)CC3)n2)s1` belongs 14.7%; to `CNC(=O)CCC(=O)N1CCOC(c2ccc3cc(OC)ccc3c2)C1` (configuration not stated), 78.15%; to `Cc1nn(C)c(C)c1S(=O)(=O)N1CC[C@@H]2O[C@@H](C)C[C@H]2C1`, 7.5%. As to `CNC(=O)c1nc2c(s1)CCN(C(=O)c1cccnc1)CC2`, the INHIBITION was -10.4%. For the compound `Cc1cnc(-c2nc(C3CCN(Cc4ccccc4Cl)CC3)no2)cn1`, the INHIBITION is on record as 32.35%. In the case of `CCc1nc(CC(=O)N2CCCCC2Cn2cccn2)cs1` (configuration not stated), the INHIBITION amounted to 62.6%. Regarding `CNc1nc(C(=O)N2CCCn3nc(C(=O)N4CCCC4)cc3C2)cs1`, the INHIBITION was 26.5%.

For `COC(=O)c1cccnc1N1CCC(Oc2cccc(F)c2)CC1`, the INHIBITION was found to be 58.4%. The figure for `CC(Cc1c(F)cccc1F)NC(=O)NCc1ncnn1C` (configuration not stated) is 51.4%; for `O=C(NC1CCCc2nc(N3CCOCC3)ncc21)C1CCCCC1` (configuration not stated) it is 17.1%. With `O=C1O[C@@H]2CN(c3ccccn3)C[C@@H]2N1CCCc1ccc(F)cc1`, the INHIBITION was determined as 86.7%.

Turning to `CC(=O)N1CC2(CCNCC2)c2cc(Cl)ccc21`, the INHIBITION is reported as 14.9%.
